Each structure is given as a SMILES string. ± gives the standard deviation of the averaged measurements.

Results on 14 molecules are retold here after the supplement of paper PMC6522484.

Assay [1] relates to DLD1. Briefly: cell viability (CellTiter-Glo) relative to plate median (fraction of plate median); higher = more viable cells. To be noted: 5 µM; treatment time 24 h; reporter: 7TFP. The procedure, abridged:
(§1)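 Two independent replicates were averaged for each reported value. Library compounds were applied at a final 5 µM for 24 h to colorectal cancer cell lines stably expressing lentiviral TCF/Wnt firefly luciferase reporters. Firefly luciferase or CellTiterGlo luminescence from each well was normalised to the plate median.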
On the technique in general: Cellular ATP, detected with luciferase, serves as a proxy for viable cell number.

For a further assay, the system named is HCT116. The description is as above. The note with it: 5 µM; treatment time 24 h; reporter: TCF4/Wnt. The procedure, abridged: as §1
Assay [2] has as its system SW480. The description is as above. To be noted: 5 µM; treatment time 24 h; reporter: 7TFP. An outline of the steps: as §1
For assay [3], the system named is DLD1. The assay can be described thus: TCF/Wnt firefly luciferase reporter signal relative to plate median (fraction of plate median); higher = higher Wnt reporter signal. The note with it: 5 µM; treatment time 24 h; reporter: 7TFP. An outline of the steps:
as §1
On the technique in general: In a reporter assay the amount or activity of a reporter protein is the signal.

In assay [4] the test system is SW480. Described as above. The note with it: 5 µM; treatment time 24 h; reporter: 7TFP. The procedure, abridged:
as §1

For `O=C(Oc1cccc2cccnc12)c1ccccc1`, the cell viability in the assay on DLD1 [1] was found to be 0.999 ± 0.044; with HCT116, 0.891 ± 0.029; with SW480 [2] it was 1.03 ± 0.035. The entries for the “TCF/Wnt firefly luciferase reporter signal” value in the assay on DLD1 [3] and in the assay on SW480 [4] were 0.856 ± 0.071 and 0.871 ± 0.025, respectively.

In the case of `O=C(O)c1nc2cc(Cl)c(Cl)cc2nc1O`, the values for the cell viability in the assay with DLD1 [1], in the assay with HCT116 and in the assay on SW480 [2] were 0.95 ± 0.16, 0.957 ± 0.046 and 1.03 ± 0.028, respectively. In addition, the “TCF/Wnt firefly luciferase reporter signal” value in the assay with DLD1 [3] is 0.831 ± 0.0014; with SW480 [4], 0.951 ± 0.098.

For `N=C(N)NCCCCNC(=N)N`, the figures for the cell viability in the assay on DLD1 [1], in the assay on HCT116 and with SW480 [2] were 0.922 ± 0.0085, 0.978 ± 0.1 and 0.965 ± 0.017, respectively. The entries for the “TCF/Wnt firefly luciferase reporter signal” value in the assay on DLD1 [3] and in the assay on SW480 [4] were 0.994 ± 0.14 and 1.04 ± 0.067, respectively.

Take `NC[C@H]1CC[C@H](C(=O)O)CC1`: the cell viability was determined as 0.995 ± 0.022 in the assay with DLD1 [1], 1.025 ± 0.0071 in the assay with HCT116 and 1.02 ± 0.014 with SW480 [2]. Moreover, the “TCF/Wnt firefly luciferase reporter signal” value is 0.927 ± 0.1 in the assay with DLD1 [3] and 0.981 ± 0.028 in the assay with SW480 [4].

Take `N[C@@H](Cc1cc(I)c(Oc2ccc(O)c(I)c2)c(I)c1)C(=O)O`: the cell viability in the assay on DLD1 [1] turned out to be 0.988 ± 0.015; in the assay with HCT116, 0.926 ± 0.012; in the assay on SW480 [2], 0.969 ± 0.036. In addition, the “TCF/Wnt firefly luciferase reporter signal” value was 1.01 ± 0.17 in the assay on DLD1 [3] and 0.978 ± 0.0099 with SW480 [4].

For `C[C@@H]1CC[C@@]23CCC4(C)[C@@](C=CC5[C@@]6(C)CCC(=O)C(C)(C)C6CC[C@]54C)(OC2=O)C3[C@H]1C` (stereo not given in full), the cell viability in the assay with DLD1 [1] is 0.982 ± 0.04; with HCT116 it was 0.991 ± 0.15; in the assay on SW480 [2], 0.956 ± 0.018. In addition, the “TCF/Wnt firefly luciferase reporter signal” value with DLD1 [3] came out at 0.836 ± 0.09; with SW480 [4], 0.921 ± 0.017.

Take `C[N+](C)(C)CC(O)CC(=O)[O-]` (stereo not given): the cell viability in the assay on DLD1 [1] came out at 0.976 ± 0.03; in the assay on HCT116 it was 1.07 ± 0.14; in the assay with SW480 [2], 0.9395 ± 0.00071. For the same molecule, the “TCF/Wnt firefly luciferase reporter signal” value with DLD1 [3] is 1.14 ± 0.014; with SW480 [4] it was 0.902 ± 0.1.

Turning to `O=c1cc(-c2ccccc2)oc2cc(O)c(O)cc12`, the cell viability is 1.04 ± 0.14 in the assay with DLD1 [1], 0.986 ± 0.063 in the assay with HCT116 and 1.03 ± 0.042 in the assay on SW480 [2]. Besides, the “TCF/Wnt firefly luciferase reporter signal” value came out at 0.801 ± 0.064 with DLD1 [3] and 1 ± 0.12 with SW480 [4].

Take `C[N+](C)(C)CCCCCC[N+](C)(C)C`: the cell viability came out at 1.01 ± 0.027 in the assay with DLD1 [1], 0.903 ± 0.022 in the assay with HCT116 and 0.93 ± 0.072 in the assay with SW480 [2]. In addition, the “TCF/Wnt firefly luciferase reporter signal” value in the assay with DLD1 [3] amounted to 1.09 ± 0.21; with SW480 [4], 1.1 ± 0.11.

As for `CC[C@H](/C=C/[C@@H](C)[C@H]1CC[C@H]2[C@@H]3CC=C4C[C@@H](O)CC[C@]4(C)[C@H]3CC[C@]12C)C(C)C`, the cell viability is 1.04 ± 0.096 with DLD1 [1], 1.14 ± 0.14 in the assay with HCT116 and 1.03 with SW480 [2]. The entries for the “TCF/Wnt firefly luciferase reporter signal” value in the assay with DLD1 [3] and in the assay on SW480 [4] were 1.05 ± 0.014 and 1 ± 0.066, respectively.

Regarding `CCOc1ccc(NC(C)=O)cc1`, the cell viability in the assay on DLD1 [1] worked out at 0.956 ± 0.12; in the assay on HCT116, 1.065 ± 0.0071; in the assay on SW480 [2], 1 ± 0.021. In addition, the figures for the “TCF/Wnt firefly luciferase reporter signal” value with DLD1 [3] and in the assay with SW480 [4] were 1.01 ± 0.08 and 1.06 ± 0.05, respectively.

Take `CC(=O)c1cc2c(cc1O)OC(C)(C)C=C2`: the cell viability in the assay with DLD1 [1] worked out at 1.09 ± 0.099; in the assay with HCT116 it was 1 ± 0.011; in the assay with SW480 [2] it was 1.03 ± 0.014. Besides, the “TCF/Wnt firefly luciferase reporter signal” value in the assay with DLD1 [3] came to 0.99 ± 0.057; in the assay on SW480 [4], 1.01 ± 0.023.

For the molecule `CO[C@@H]1[C@H](O)[C@@H](C)O[C@@H](OC[C@H]2[C@@H]3O[C@H]3/C=C/C(=O)[C@@](C)(O)C[C@H](C)[C@H](O[C@@H]3O[C@H](C)C[C@H](OC)[C@H]3O)[C@@H](C)/C=C/C(=O)O[C@@H]2C)[C@@H]1OC` [Chalcomycin], the cell viability in the assay on DLD1 [1] stood at 1.04 ± 0.083; with HCT116, 1.1 ± 0.071; in the assay with SW480 [2], 1.01 ± 0.048. In addition, the results for the “TCF/Wnt firefly luciferase reporter signal” value in the assay on DLD1 [3] and with SW480 [4] were 0.869 ± 0.094 and 0.965 ± 0.034, respectively.

As for `O=C(CCc1ccc(O)cc1)c1c(O)cc(O)cc1O[C@@H]1OC(CO)[C@@H](O)[C@@H](O)C1O` (stereo not given in full), the cell viability with DLD1 [1] stood at 1.07 ± 0.064; in the assay with HCT116 it was 1.01 ± 0.016; in the assay on SW480 [2] it was 1.03 ± 0.021. Moreover, the “TCF/Wnt firefly luciferase reporter signal” value was 0.909 ± 0.033 in the assay on DLD1 [3] and 1.06 ± 0.092 in the assay on SW480 [4].
